Experimental findings from PubChem BioAssay (NCI) are described below.

Test systems include HCT-15 colon; HT29 colon; SNB-75 CNS; SNB-19 CNS; U251 CNS; PC-3 prostate; SK-MEL-5 melanoma; UACC-62 melanoma; LOX IMVI melanoma; SK-MEL-28 melanoma; SK-MEL-2 melanoma; EKVX NSCLC; SN12C renal; UO-31 renal; TK-10 renal; ACHN renal; CAKI-1 renal; A498 renal; CCRF-CEM leukemia.
Common to all, as to experiment: NCI-60 one-dose screen, 48 h (100 = growth as untreated, 0 = no growth, -100 = all killed)
Common to all, as to settings: 10 µM

Each structure is given as a SMILES string. The panel holds about 83,000 compounds, 20% with a hit somewhere; the sample as a whole holds those more often.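 Percent growth is the endpoint: 0 to 100 indicates growth inhibition (40 means 60% inhibition), 0 means no net growth, and negative values indicate cell death.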 Unmarked numbers belong to inactive results. The source made the active and inactive calls. Rule for the calls: active = growth percent below 10; inactive = the rest.

With `Cc1cc(=O)oc2cc(OCCCCOc3ccc(/C=C/C(=O)Nc4cccc(Cl)c4)cc3)ccc12`, the growth in the assay on HCT-15 colon was 60.3%; with HT29 colon, 86.4%; in the assay on SNB-75 CNS, 87.7%; with SNB-19 CNS, 74.7%; in the assay with U251 CNS, 56.8%; in the assay on PC-3 prostate it was 91.2%. Also, the growth is 60.6% with SK-MEL-5 melanoma; 75.3% in the assay on UACC-62 melanoma; 64.4% with LOX IMVI melanoma; 86.8% in the assay on SK-MEL-28 melanoma; 86.9% with SK-MEL-2 melanoma; 71.3% with EKVX NSCLC. In addition, the growth in the assay with SN12C renal is 73.8%; in the assay with UO-31 renal, 84.9%; with TK-10 renal, 66.2%; in the assay on ACHN renal, 81.4%; with CAKI-1 renal, 73.2%; in the assay on A498 renal it was 80.7%. In addition, in the assay on CCRF-CEM leukemia, the growth was 83.4%.

For the compound `N#Cc1ccc(NC(=O)CSc2ccc(-c3ccc(Br)cc3)nn2)cc1`, the growth in the assay with HCT-15 colon was 72.7%; in the assay with HT29 colon, 84.1%; in the assay with SNB-75 CNS, 76%; in the assay on SNB-19 CNS it was 64%; with U251 CNS, 87.7%; in the assay with PC-3 prostate, 58.6%. Besides, the growth in the assay on SK-MEL-5 melanoma is 4.86% (active); in the assay on UACC-62 melanoma it was 29.9%; in the assay on LOX IMVI melanoma, 52.8%; with SK-MEL-28 melanoma it was 62.4%; in the assay on SK-MEL-2 melanoma, 57.9%; with EKVX NSCLC, 72.4%. Besides, the growth with SN12C renal was 73.5%; with UO-31 renal, 54.6%; in the assay with TK-10 renal, 103%; in the assay with ACHN renal, 64.5%; in the assay on CAKI-1 renal, 67.2%; with A498 renal, 89.4%. In addition, the growth in the assay on CCRF-CEM leukemia was 57.9%.

In the case of `O=C(Cn1cc(CSc2nnc3oc4ccccc4n23)nn1)Nc1cccc(Cl)c1`, the growth in the assay on HCT-15 colon is 62.4%; in the assay on HT29 colon, 82.3%; in the assay on SNB-75 CNS, 51%; in the assay with SNB-19 CNS, 74.5%; with U251 CNS it was 70.6%; in the assay with PC-3 prostate it was 50.4%. Also, the growth in the assay with SK-MEL-5 melanoma is 58.3%; in the assay with UACC-62 melanoma, 49.6%; in the assay with LOX IMVI melanoma, 58.3%; in the assay with SK-MEL-28 melanoma, 81.5%; in the assay with SK-MEL-2 melanoma, 55.6%; in the assay on EKVX NSCLC, 57.6%. Besides, the growth in the assay with SN12C renal was 76.5%; in the assay on UO-31 renal it was 55.3%; with TK-10 renal, 79.3%; in the assay with ACHN renal it was 66.7%; in the assay on CAKI-1 renal it was 59.8%; in the assay with A498 renal, 106%. Further, the growth in the assay with CCRF-CEM leukemia is 50.6%.

`CC1(C)CC[C@]2(C(=O)N3CCOCC3)CC[C@]3(C)C(=CC[C@@H]4[C@@]5(C)CC[C@H](NCO)C(C)(C)[C@@H]5CC[C@]43C)[C@H]2C1`: the growth is -83% (active) in the assay with HCT-15 colon; -60.8% (active) in the assay on HT29 colon; -93.2% (active) in the assay on SNB-75 CNS; -95.8% (active) in the assay with SNB-19 CNS; -88.7% (active) in the assay with U251 CNS; -61.6% (active) with PC-3 prostate. For the same compound, the growth with SK-MEL-5 melanoma is -97.6% (active); in the assay with UACC-62 melanoma it was -93.9% (active); in the assay with LOX IMVI melanoma, -83.8% (active); in the assay on SK-MEL-28 melanoma it was -98.9% (active); in the assay with SK-MEL-2 melanoma, -82% (active); with EKVX NSCLC, -87.8% (active). Moreover, the growth in the assay on SN12C renal is -91% (active); in the assay with UO-31 renal it was -100% (active); in the assay with TK-10 renal it was -82% (active); in the assay with ACHN renal, -100% (active); with CAKI-1 renal it was -96.2% (active); with A498 renal, -91.5% (active). Moreover, the growth with CCRF-CEM leukemia was -33.8% (active).

On to `COC(=O)c1c(C(=O)OC)c2n(c1C)[C@@H]([C@@H](C)[C@H]1CC[C@H]3[C@@H]4CCC5=CC(=O)CC[C@]5(C)[C@H]4CC[C@]13C)SC2`, for which the growth in the assay on HCT-15 colon is 22.2%; in the assay on HT29 colon, 32.9%; in the assay with SNB-75 CNS, 51.1%; in the assay on SNB-19 CNS it was 54.2%; in the assay with U251 CNS, 38.9%; in the assay with PC-3 prostate, 8.05% (active). Further, the growth was -87% (active) with SK-MEL-5 melanoma; 40.6% in the assay with UACC-62 melanoma; 28.4% in the assay on LOX IMVI melanoma; 43.1% with SK-MEL-28 melanoma; 40.2% with SK-MEL-2 melanoma; 26.2% with EKVX NSCLC. Besides, the growth is 58% in the assay with SN12C renal; 30.1% with UO-31 renal; 57.9% in the assay with TK-10 renal; 46% in the assay with ACHN renal; -3.55% (active) in the assay with CAKI-1 renal; 71.8% with A498 renal. In addition, the growth in the assay with CCRF-CEM leukemia is 10.2%.

With `O=C(CNc1nc(-c2ccccc2)cs1)Nc1cccc(Cl)c1`, the growth with HCT-15 colon is 5.51% (active); in the assay on HT29 colon it was 32.1%; in the assay with SNB-75 CNS, 50.2%; in the assay on SNB-19 CNS, 51%; in the assay with U251 CNS it was 26.9%; in the assay with PC-3 prostate, 18.9%. The growth is 35.5% with SK-MEL-5 melanoma; 19.8% in the assay with UACC-62 melanoma; 7.96% (active) in the assay with LOX IMVI melanoma; 42.8% in the assay with SK-MEL-28 melanoma; 38.2% in the assay on SK-MEL-2 melanoma; 13.6% in the assay on EKVX NSCLC. The growth in the assay on SN12C renal was 41.4%; in the assay on UO-31 renal, 9.97% (active); in the assay with TK-10 renal, 52.5%; in the assay with ACHN renal it was 28.3%; in the assay on CAKI-1 renal, 28.4%; with A498 renal, 66.5%. Moreover, the growth in the assay on CCRF-CEM leukemia is 26.3%.

For `CCOC(=O)C1=C(N)N(c2ccc(Cl)cc2)C2=C(C(=O)CC(C)(C)C2)C1c1ccc(N2CCOCC2)cc1` (configuration not stated), the growth in the assay on HCT-15 colon was 92.5%; in the assay on HT29 colon it was 104%; in the assay with SNB-75 CNS, 109%; with SNB-19 CNS, 91.2%; with U251 CNS, 88.2%; with PC-3 prostate it was 92%. Besides, the growth in the assay on SK-MEL-5 melanoma was 80.3%; in the assay with UACC-62 melanoma, 82.8%; in the assay on LOX IMVI melanoma, 115%; with SK-MEL-28 melanoma, 105%; in the assay on SK-MEL-2 melanoma it was 96.2%; with EKVX NSCLC, 74.6%. Moreover, the growth with SN12C renal was 97.7%; with UO-31 renal, 85.3%; in the assay on TK-10 renal it was 98%; in the assay with ACHN renal it was 112%; in the assay on CAKI-1 renal, 86.7%; in the assay with A498 renal it was 119%. The growth in the assay on CCRF-CEM leukemia is 100%.

For the compound `CNC(=O)c1cc(-c2ccc(NC(=O)Nc3ccc(C)cc3)cc2)nc2cccnc12`, the growth is 93.6% with HCT-15 colon; 99.2% in the assay on HT29 colon; 107% with SNB-75 CNS; 91.7% with SNB-19 CNS; 101% with U251 CNS; 87.1% in the assay with PC-3 prostate. Also, the growth in the assay with SK-MEL-5 melanoma is 95.4%; with UACC-62 melanoma it was 83.8%; with LOX IMVI melanoma, 101%; in the assay on SK-MEL-28 melanoma, 118%; in the assay on SK-MEL-2 melanoma, 103%; with EKVX NSCLC it was 99.4%. In addition, the growth with SN12C renal is 101%; with UO-31 renal, 63.9%; with TK-10 renal, 108%; in the assay on ACHN renal, 92.3%; with CAKI-1 renal, 92.8%; in the assay with A498 renal, 95.4%. In the assay on CCRF-CEM leukemia, the growth was 93.5%.
